Assay results reported in the supplement of paper PMC12669032.

What follows are compounds tested on Odoribacter splanchnicus (assay: growth AUC relative to DMSO control (median of replicates) (fraction); higher = more growth (less inhibition), active = hit call of the paper). Conditions: 20 µM; 24 h;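 active = AUC reduced over 20% with Padj below 0.05 in at least 2 of 3 replicates; inactive = otherwise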.
Procedure, shortened: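 Area under the growth curve was normalised to the plate median of solvent-only wells, except on the industrial chemical plate, where row and column medians were used. Curves came from gut bacterial monocultures grown anaerobically at 37 °C in mGAM with 20 µM compound (1% DMSO), starting at OD600 0.05 and read at OD600 every hour for 24 h. The minimum OD of each curve was set to 0, and values are medians of three biological replicates grown on separate days.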

Growth AUC, active:
O.O=C(Nc1ccc(Cl)c(Cl)c1)Nc1cc(Cl)ccc1Oc1ccc(Cl)cc1S(=O)(=O)[O-].[Na+] 0.0102

Growth AUC, inactive:
N#Cc1cc(Cl)c(O)c(Cl)c1 0.998, CCc1cccc(C)c1N(C(=O)C(=O)O)C(C)COC (stereo unspecified) 1.04, CCC([O-])=C1C(=O)CC(C(=O)[O-])CC1=O.[Ca+2] (stereo unspecified) 0.976, COC1CCC2(CC1)NC(=O)C(c1cc(C)ccc1C)C2O (stereo unspecified) 1.01, NC(=O)c1nn(-c2c(Cl)cc(C(F)(F)F)cc2Cl)c(N)c1S(=O)C(F)(F)F (stereo unspecified) 0.948, Cc1nn(C)c(F)c1C(=O)Nc1ccccc1C(C)CC(C)C (stereo unspecified) 0.899, CCOC(=O)c1nc(C(Cl)(Cl)Cl)n(-c2ccc(Cl)cc2Cl)n1 1, CCCCOCN(C(=O)CS(=O)(=O)[O-])c1c(CC)cccc1CC.[Na+] 0.938, CCc1cccc(CC)c1N(COC)C(=O)CS(=O)(=O)[O-].[Na+] 1.01, CCN(CC)C(=O)c1cccc(C)c1 1.13, COC(=O)c1c(Cl)ccc(Cl)c1OC 1.04, CCN(CC)c1nc(C)cc(=O)[nH]1 1.03, CC(C)CNC(=O)N1CCNC1=O 1.06, COC(=O)c1ccccc1S(=O)(=O)NC(=O)n1nc(OCC(C)O)n(C)c1=O (stereo unspecified) 0.943, CCCNCCOc1c(Cl)cc(Cl)cc1Cl 0.999
